Test [1] can be described thus: qHTS assay for small molecule agonists of the p53 signaling pathway (AID 651631; calls by dose curve; note: nearly all actives have a fitted effect of over 15% in size). In a few lines:
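Beta-lactamase reporter activity under p53 response elements was quantified in HCT-116 cells by FRET fluorescence, following 16 h incubation with test compounds at 37 °C and 2 h substrate development at room temperature.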
(Quantitative high-throughput screening tests each substance at several concentrations.)

Test [2] can be described thus: qHTS assay for small molecules that induce genotoxicity in human embryonic kidney cells expressing luciferase-tagged ATAD5 (AID 651632). Note: nearly all actives have a fitted effect of over 15% in size. In a few lines:
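Test compounds were delivered by pin tool onto HEK293T reporter cells (2,000/well) expressing ATAD5 fused to luciferase. After 16 hr at 37C, 5% CO2, Amplite was added for 30 min at room temperature and luminescence was measured.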

The nature of test [3]: qHTS assay for small molecule agonists of the p53 signaling pathway - cell viability (AID 651633; calls by dose curve;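 note: p53RE-bla HCT reporter cells with a stable beta-lactamase p53 reporter; series mostly up to about 83 µM; nearly all actives have a fitted effect of over 30% in size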). In a few lines:
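p53RE-bla cells, seeded at 4,000 per well and rested 5 h at 37 C/5% CO2, received compounds in DMSO for 16 h at 37 C. CellTiter-Glo was then added, and luminescence was read after 30 min at room temperature to gauge cytotoxicity.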

The nature of test [4]: qHTS assay for small molecules that induce genotoxicity in human embryonic kidney cells expressing luciferase-tagged ATAD5 - cell viability (AID 651634; calls by dose curve; note: nearly all actives have a fitted effect of over 25% in size). Summed up:
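Quantitative high-throughput format. HEK293T cells expressing ATAD5 fused to luciferase were plated at 2,000 cells/well and treated 15.5 hr with compound versus DMSO. Viability was determined by fluorescent live-cell protease substrate, 30 min at 37C.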

Test [5] is described as follows: qHTS assay for small molecule disruptors of the mitochondrial membrane potential - cell viability (AID 720634; calls by dose curve;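 note: human HepG2 liver cancer cells; series mostly up to about 83 µM; nearly all actives have a fitted effect of over 20% in size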). In a few lines:
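Same-well counter-screen: following the MMP dye addition, CellTiter-Glo was added to 1 hr compound-treated HepG2 cells and luminescence read after 30 min at room temperature.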

The nature of test [6]: qHTS assay for small molecule disruptors of the mitochondrial membrane potential (AID 720635). Note: potency is the fitted concentration of half-maximal effect. Summed up:
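HepG2 cells (2,000/well) attached overnight at 37C, then took compound for 1 hr at 37C, 5% CO2. Mito-MPS dye was added for 30 min; fluorescence was read at 490/535 nm (monomers) and 540/590 nm (aggregates).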

Test [7] is described as follows: qHTS assay to test for compound auto fluorescence at 590 nm (red) in HepG2 cells (AID 720674). Summed up:
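Rose Bengal sodium served as the red fluorophore standard. HepG2 monolayers (overnight attachment, MEM with 10% FBS) were exposed to test compounds for 1 hr at 37 C and read at Ex 540/Em 590 nm.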

The nature of test [8]: qHTS assay to test for compound auto fluorescence at 535 nm (green) in HepG2 cells (AID 720675).
The nature of test [9]: qHTS assay to test for compound auto fluorescence at 460 nm (blue) in HEK293 cells (AID 720678). Summed up:
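HEK293 cells (2,000 per well, medium with 10% dialyzed FBS) attached for 4-5 hr at 37C, then received compound and stood overnight at 37C, 5% CO2. Blue fluorescence was read at Ex/Em 405/460 nm and expressed relative to triamterene.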

Test [10] is described as follows: qHTS assay to test for compound auto fluorescence at 535 nm (green) in HEK293 cells (AID 720680).
Test [11] can be described thus: qHTS assay to test for compound auto fluorescence at 460 nm (blue) in HEK293 cell free culture (AID 720681). Summed up:
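Test compounds were pinned into cell-free culture medium (DMEM with 10% FBS) and fluorescence was read directly at Ex/Em 405/460 nm. Signals were expressed as fluorescence equivalents of triamterene, with DMSO vehicle as control.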

The nature of test [12]: qHTS assay to test for compound auto fluorescence at 590 nm (red) in HEK293 cell free culture (AID 720683). Summed up: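 Tox21 10K library compounds were pinned into cell-free DMEM with 10% FBS and fluorescence was read at excitation 540 nm. Activity is expressed as Rose Bengal sodium equivalency.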
A short description of test [13]: qHTS assay to test for compound auto fluorescence at 590 nm (red) in HepG2 cell free culture (AID 720684). Summed up: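 Readout: intrinsic compound fluorescence at 590 nm emission after 540 nm excitation, scaled to Rose Bengal sodium. Matrix was cell-free MEM with 10% FBS; DMSO vehicle wells served as control.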
A short description of test [14]: qHTS assay to test for compound auto fluorescence at 460 nm (blue) in HepG2 cell free culture (AID 720685). In a few lines:
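Cell-free plates of MEM plus 10% FBS received 23 nL compound or DMSO vehicle; blue-channel (405/460 nm) intensity scored against triamterene as reference fluorophore.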

The nature of test [15]: qHTS assay to test for compound auto fluorescence at 535 nm (green) in HepG2 cell free culture (AID 720686).
Test [16] in a line: qHTS assay to test for compound auto fluorescence at 460 nm (blue) in HepG2 cells (AID 720687). Summed up: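 Cells (2,000/well in MEM with 10% FBS) attached overnight at 37 C, then were exposed to compound or DMSO for 1 hr at 37 C, 5% CO2. Fluorescence read at Ex/Em 405/460 nm, expressed as triamterene-equivalent signal.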
In test [17] the target is Glucocorticoid receptor (Homo sapiens) (UniProt P04150). As to the kind of experiment: qHTS assay to identify small molecule agonists of the glucocorticoid receptor (GR) signaling pathway (AID 720691; active = well fitted activation curve with a large enough effect in the signal ratio in the repeat runs, not every such curve was filed as active; the % refers to the signal ratio). In a few lines:
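A HeLa cervical cancer line expressing GR and a glucocorticoid response element-driven beta-lactamase gene is treated with compounds for 18 h; LiveBLAzer B/G FRET substrate is then applied and fluorescence read.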

For test [18] the target is unchanged. As to the kind of experiment: qHTS assay to identify small molecule antagonists of the glucocorticoid receptor (GR) signaling pathway (AID 720692; active = well fitted inhibition curve with a large enough effect in the signal ratio in the repeat runs, not every such curve was filed as active; the % refers to the signal ratio). In a few lines:
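GRE-bla HeLa line, dex-stimulated (5 nM final). Compound exposure 18 h, 37 C. Beta-lactamase FRET read after 2 h RT substrate.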

The nature of test [19]: qHTS assay to test for compound auto fluorescence at 590 nm (red) in HEK293 cells (AID 720679). In a few lines: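 HEK293 cells (2,000/well, medium with 10% dialyzed FBS) attached for 4-5 hr at 37C, received 23 nL compound and were incubated overnight at 37C, 5% CO2. Red fluorescence was then read at 540/590nm Ex/Em, referenced to Rose Bengal sodium.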
Test [20] can be described thus: qHTS assay to test for compound auto fluorescence at 535 nm (green) in HEK293 cell free culture (AID 720682). Summed up: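 Each library compound, or DMSO control, is added by pintool to medium alone, comprising DMEM and 10% FBS. Emission at 535 nm following 485 nm excitation is quantified against fluorescein.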

The structures appear in SMILES notation. Unmarked numbers belong to inactive results. Results filed as inconclusive are left out. The source made the active and inactive calls. Unless noted, calls come from the whole dose curve; as a rule, active = well fitted curve in the direction sought with a large enough effect in the repeat runs; inconclusive = weak or mixed curves; inactive = no such curve, though single readings can be large; an effect the other way counts as inactive or inconclusive.

For seven molecules, Potency and outcome results are on record in PubChem BioAssay (Tox21).

Glucocorticoid receptor (Homo sapiens), sequence (P04150 whole entry, looked up): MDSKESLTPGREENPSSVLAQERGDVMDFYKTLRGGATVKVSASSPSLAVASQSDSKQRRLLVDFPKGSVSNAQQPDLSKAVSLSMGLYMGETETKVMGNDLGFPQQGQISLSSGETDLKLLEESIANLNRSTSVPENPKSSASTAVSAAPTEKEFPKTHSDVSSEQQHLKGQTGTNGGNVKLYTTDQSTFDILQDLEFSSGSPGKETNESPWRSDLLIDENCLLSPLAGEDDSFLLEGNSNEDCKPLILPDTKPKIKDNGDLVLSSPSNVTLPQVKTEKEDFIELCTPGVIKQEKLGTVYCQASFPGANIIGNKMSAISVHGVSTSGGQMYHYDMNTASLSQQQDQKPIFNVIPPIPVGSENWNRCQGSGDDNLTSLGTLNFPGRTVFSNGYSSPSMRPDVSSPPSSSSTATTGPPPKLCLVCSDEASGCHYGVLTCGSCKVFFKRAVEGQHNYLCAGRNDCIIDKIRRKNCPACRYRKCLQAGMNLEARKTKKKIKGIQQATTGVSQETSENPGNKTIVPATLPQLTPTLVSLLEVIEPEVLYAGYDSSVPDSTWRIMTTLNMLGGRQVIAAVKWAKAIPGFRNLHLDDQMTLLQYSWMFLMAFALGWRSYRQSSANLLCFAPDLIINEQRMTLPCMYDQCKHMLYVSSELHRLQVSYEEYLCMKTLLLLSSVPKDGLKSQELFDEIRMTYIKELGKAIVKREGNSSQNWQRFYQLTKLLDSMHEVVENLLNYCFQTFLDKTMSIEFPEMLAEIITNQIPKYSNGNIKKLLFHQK

On to `COc1cc2c(cc1OC)-c1cc3ccc(OC)c(OC)c3c[n+]1CC2`, for which the Potency result in test [1], in test [2], in [3], in [4], in test [17] and in [18] was “inactive” each time. The result in test [5], in [7], in [8], in test [9], in test [10] and in test [11] was inactive. Further, the call in test [12], in test [13], in test [14], in test [15] and in [16] was inactive. In addition, the Potency in test [6] was 17.4 µM (active).
On to `CC(C)(C)C(=O)c1ccccc1`, for which the Potency entry in test [1], in [2], in test [3], in [4], in test [6] and in test [17] was “inactive” each time. Further, the Potency result in test [18] is “inactive”. Further, the result in [5], in test [7], in test [8], in [19], in [10] and in [11] was inactive. Also, the molecule was called inactive in test [20], in test [12], in test [13], in [14], in test [15] and in test [16].
Consider `Cc1cccc(C)c1NC(=O)CC12CCCN1CCC2`, for which the Potency result in test [1], in test [2], in test [3], in [4], in [6] and in test [17] was “inactive” each time. In addition, the outcome in test [5], in test [7], in [8], in test [10], in test [11] and in test [20] was inactive. For the same molecule, the molecule was classed as inactive in test [12], in [13], in [14], in [15] and in test [16].
Turning to `CCC(=O)OCc1ccccc1`, the Potency entry in test [1], in test [2], in [3] and in test [4] was “inactive” throughout. The result in test [5], in [7], in [8], in [9], in [19] and in test [10] was inactive. In addition, the result in test [11], in test [20], in test [12], in test [13], in test [14] and in [15] was inactive. Further, the call in [16] was inactive.
Regarding `CN(C)CCCN(C)CCCN(C)C`, the Potency result in test [1], in [2], in test [3] and in test [4] was “inactive” in each case. For the same molecule, the result in test [5], in test [7], in test [8], in test [9], in [19] and in test [10] was inactive. For the same molecule, the call in test [11], in test [20], in [12], in test [13], in test [14] and in test [15] was inactive. In addition, the outcome in test [16] was inactive.
For the molecule `CC/C=C\CCOC(C)OCC` (stereo unspecified), the Potency entry in [1], in [2], in test [3], in test [4], in test [6] and in test [17] was “inactive” each time. In addition, the Potency result in test [18] is “inactive”. In addition, the molecule was classed as inactive in test [5], in test [7], in [8], in [9], in [10] and in [11]. In addition, the outcome in [20], in [12], in [13], in test [14], in [15] and in test [16] was inactive.
With `CCCCCCCCN1CCCC1=O`, the Potency result in test [1], in [2], in test [3], in test [4], in [17] and in [18] was “inactive” throughout. Further, the molecule was classed as inactive in test [5], in test [7], in [8], in [9], in test [19] and in [10]. For the same molecule, the result in test [11], in test [20], in test [12], in [13], in test [14] and in test [15] was inactive. In addition, in [16], the molecule was called inactive.
